This passage reports Potency, max response and activation results from PubChem BioAssay (NCATS).

Each structure is given as a SMILES string. Several values for one entry are separate records, joined by “and”; a condition that tells them apart may be missing. Identical values can stand only once. Records with an inconclusive call do not appear. Activity calls are given as the source filed them. Unless noted, the call rests on the fitted dose curve; in most records, active means well fitted curve in the direction sought with a large enough effect; inconclusive means small, poorly fitted or top-dose-only effect, or another doubt; inactive means no such curve, though single readings can be large; an effect the other way counts as inactive or inconclusive.

The nature of experiment [1]: Cell Viability - LYMP2-001 (AID 921). Further: nearly all actives have a fitted effect of over 70% in size. Further: potency means the concentration at half of the fitted maximal effect. The method in brief: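 Cellular ATP loss read by luciferase luminescence after 24 h compound exposure at 37 C in complete medium. LYMP2-001 lymphoblastoid cells, 2500/well; qHTS concentration-response data fitted with Hill equation for AC50.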
Experiment [2] can be described thus: MultiTox-Fluor Cytotoxicity Assay - LYMP1-002 - Dead Cells (AID 960).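 Further: cells exposed to compound for 16 h at 37 °C; 0% = DMSO and 100% = tetraoctylammonium bromide; nearly all actives have a fitted effect of over 60% in size.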 The method in brief:
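Concentration-dependent increases in membrane-leaked protease activity are quantified in LYMP1-002 cells after 16 hr treatment; values are normalized against DMSO and tetraoctylammonium bromide (15 uM) controls and AC50 derived by Hill modeling.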

Experiment [3] can be described thus: Cell Viability - LYMP2-005 (AID 967). Further: potency means the concentration at half of the fitted maximal effect. Put shortly:
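LYMP2-005 human lymphoblastoid cells (2500/well) were treated with compounds for 24 h at 37 C. Intracellular ATP was then measured by CellTiter-Glo luminescence after 30 min at room temperature. AC50 values came from Hill-equation fits of qHTS concentration-response data.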

Experiment [4] can be described thus: Cell Viability - LYMP2-011 (AID 969).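 Further: cells exposed to compound for 24 hours; 0% = DMSO only and full inhibition = 92 µM tetraoctylammonium bromide; nearly all actives have a fitted effect of over 60% in size.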 Put shortly:
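Cells seeded at 2500 per well rest 5 hr before compound addition, then incubate 24 hr at 37 C. CellTiter-Glo reagent is added for 30 min at room temperature before luminescence detection.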

Experiment [5] can be described thus: Cell Viability - LYMP2-013 (AID 970).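 Further: series mostly up to about 92 µM; 0% = DMSO only and full inhibition = tetraoctylammonium bromide control; nearly all actives have a fitted effect of over 55% in size.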 Put shortly:
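In complete culture medium, human lymphoblastoid cells were dosed for 24 hr at 37 C, with tetraoctylammonium bromide (6.4pM to 92 uM) as positive control. Viability reflects luciferase-based ATP signal; AC50 derived from concentration-response curves.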

A short description of experiment [6]: Cell Viability - LYMP2-017 (AID 972).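 Further: cells exposed to compound for 24 hours at 37 °C; nearly all actives have a fitted effect of over 55% in size.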 Further: potency means the concentration at half of the fitted maximal effect. Put shortly: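 In this qHTS format, lymphoblastoid cells in complete medium receive test compound for a day at 37 C before ATP content is quantified by luciferase luminescence. Reported AC50 figures come from standard Hill-equation curve fitting.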
Experiment [7] in a line: Cell Viability - LYMP2-023 (AID 975).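 Further: cellular ATP measured by luciferase luminescence as viability proxy; series mostly up to about 92 µM; cells exposed to compound for 24 hours at 37 °C; plate controls were DMSO only for no effect and 92 µM tetraoctylammonium bromide control for full effect; nearly all actives have a fitted effect of over 55% in size.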 The method in brief: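 In this qHTS, ATP-based luciferase luminescence (CellTiter-Glo) is quantified in human lymphoblastoid cells after 24 hr compound treatment at 37 C; tetraoctylammonium bromide serves as positive control. Concentration-response curves are Hill-fitted to give AC50.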
A short description of experiment [8]: Cell Viability - LYMP2-002 (AID 977).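 Further: series mostly up to about 92 µM; plate controls were DMSO only for no effect and 92 µM tetraoctylammonium bromide for full effect.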 The method in brief: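 In this qHTS viability screen, 2500 human lymphoblastoid cells per well receive compound for 24 hr at 37 C, and luciferase-based ATP luminescence gives the viability signal. Tetraoctylammonium bromide serves as positive control.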
Experiment [9] in a line: Cell Viability - LYMP2-007 (AID 979).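 Further: cells exposed to compound for 24 h before reading; nearly all actives have a fitted effect of over 60% in size.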 Further: potency means the concentration at half of the fitted maximal effect. The method in brief: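 Measured via luciferase-based ATP quantitation: lymphoblastoid cells, 24 hr compound exposure at 37 C, AC50 from Hill fits.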
A short description of experiment [10]: Cell Viability - LYMP2-014 (AID 983).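 Further: series mostly up to about 92 µM; plate controls were DMSO only for no effect and 92 µM tetraoctylammonium bromide for full effect; nearly all actives have a fitted effect of over 50% in size.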 The method in brief: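 Quantitative HTS in lymphoblastoid cells: 24 hr compound exposure, then CellTiter-Glo ATP luminescence. Positive control was tetraoctylammonium bromide, 6.4pM to 92 uM.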
Experiment [11] in a line: Cell Viability - LYMP2-016 (AID 984).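 Further: cells exposed to compound for 24 hours at 37 °C; on the % scale 0 is the no-effect control and ±100 the full control effect; nearly all actives have a fitted effect of over 55% in size.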 The method in brief: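 Cytotoxicity was scored by luminescent ATP content (CellTiter-Glo) after 24 h compound exposure at 37 C of a human lymphoblastoid line at 2500 cells/well. Concentration-response data were fitted to the Hill equation for AC50.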
Experiment [12] is described as follows: Cell Viability - LYMP2-018 (AID 985).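 Further: plate controls were DMSO only for no effect and tetraoctylammonium bromide at 92 µM for full effect; nearly all actives have a fitted effect of over 50% in size.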 The method in brief: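 In this qHTS viability assay, cells are treated for 24 hr and cellular ATP is quantified by luciferase-based luminescence, with tetraoctylammonium bromide as positive control.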
Experiment [13] can be described thus: Cell Viability - LYMP2-020 (AID 986). The method in brief: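 Cells at 2500 per well receive a 24 hr compound exposure at 37 C. Viability is measured as ATP-dependent luciferase luminescence, with AC50 modeled from qHTS concentration-response curves.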
Experiment [14] is described as follows: Cell Viability - LYMP2-022 (AID 987). Further: nearly all actives have a fitted effect of over 55% in size. Further: potency means the concentration at half of the fitted maximal effect. Put shortly: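 In this qHTS cytotoxicity screen, compound titrations were incubated 24 hr at 37 C with human lymphoblastoid cells in complete medium. Luciferase-based ATP luminescence provided the viability signal.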
The nature of experiment [15]: Cell Viability - LYMP2-024 (AID 988). Further: nearly all actives have a fitted effect of over 60% in size. Further: potency means the concentration at half of the fitted maximal effect. Put shortly: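 Cells at 2500 per well received compound for 24 hr after a 5 hr settling period. Viability was scored by CellTiter-Glo luminescence, with AC50 from Hill fits.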
Experiment [16] addresses Retinoic acid receptor RXR-alpha (Homo sapiens) (UniProt P19793). Kind of experiment: qHTS assay for small molecule agonists of retinoid X receptor alpha signaling (AID 588544; calls by dose curve;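 further: 0% = DMSO basal wells and 100% = reference agonist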). For orientation: Quantitative high-throughput screening tests each substance at several concentrations.
A short description of experiment [17]: qHTS assay for small molecule antagonists of retinoid X receptor alpha signaling (AID 588546; active means well fitted inhibition curve with a large enough effect in the signal ratio, with a control signal flat, not every such curve was filed as active; the % refers to the signal ratio;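 further: cells stimulated with 9-cis-retinoic acid as agonist; on the % scale 0 is the no-effect control and ±100 the full control effect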). The note with it: HEK293T RXRa-UAS-bla, beta-lactamase ratio, antagonist mode; measured here: W530 green channel, cytotoxicity proxy. Put shortly: (§1)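 Beta-lactamase reporter inhibition, read as CCF4 fluorescence ratio (ex 405, em 460/530 nm) after 2 h at RT. HEK293T UAS-bla cells, 2500/well, were stimulated with 9-cis-RA at 500 or 100 nM final alongside test compound for 18 h at 37 C.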

The target of experiment [18] is Retinoic acid receptor RXR-alpha (Homo sapiens) (UniProt P19793). Described as above. The note with it: HEK293T RXRa-UAS-bla, beta-lactamase ratio, antagonist mode. Put shortly: as §1
Experiment [19] is described as follows: qHTS assay for small molecule disruptors of the mitochondrial membrane potential - 1 hr assay (AID 651754; calls by dose curve; further: on the % scale 0 is the no-effect control and ±100 the full control effect; nearly all actives have a fitted effect of over 35% in size). The method in brief:
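In this qHTS format, a 1 hr compound treatment of HepG2 cells precedes Mito-MPS staining, and membrane potential is judged from aggregate (red) against monomer (green) fluorescence intensity.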

A short description of experiment [20]: qHTS assay for environmental chemicals that activate the Aryl hydrocarbon Receptor (AhR) signaling pathway (AID 651777). Further: % of control where 0% means no effect; nearly all actives have a fitted effect of over 15% in size. The settings on record: 1A2-DRE human hepatoma cells, luciferase, 24 h; activation: stronger effect = higher value. The method in brief: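 Following a 24 hr incubation with test chemicals at 37 C and 5% CO2, 1A2-DRE human hepatoma cells received One-Glo reagent; after 30 min at room temperature, luciferase output reflected CYP1A2 induction via AhR.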

Chain of Retinoic acid receptor RXR-alpha (Homo sapiens) (P19793 whole entry, looked up): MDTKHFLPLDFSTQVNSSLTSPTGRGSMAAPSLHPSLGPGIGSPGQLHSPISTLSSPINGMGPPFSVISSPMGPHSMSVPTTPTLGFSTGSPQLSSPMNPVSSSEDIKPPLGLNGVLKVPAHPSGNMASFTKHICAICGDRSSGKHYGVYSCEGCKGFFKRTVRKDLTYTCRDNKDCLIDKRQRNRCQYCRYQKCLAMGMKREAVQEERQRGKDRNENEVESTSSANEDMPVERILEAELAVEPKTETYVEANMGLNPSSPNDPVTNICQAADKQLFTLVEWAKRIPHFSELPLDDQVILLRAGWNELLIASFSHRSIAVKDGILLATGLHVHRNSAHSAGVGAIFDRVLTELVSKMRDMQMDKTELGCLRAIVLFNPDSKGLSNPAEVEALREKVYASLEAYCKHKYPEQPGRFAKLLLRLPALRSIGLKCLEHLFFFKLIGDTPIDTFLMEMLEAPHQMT

As for `ClC(Cl)(Cl)c1ccccc1`, the Potency result in experiment [1], in experiment [2], in experiment [3], in [4], in experiment [5] and in experiment [6] was “inactive” each time. The Potency result in [7], in experiment [8], in experiment [9], in experiment [10], in experiment [11] and in experiment [12] was “inactive” throughout. The Potency entry in [13], in experiment [14], in experiment [15], in experiment [16] and in experiment [19] was “inactive” each time. For the same compound, the max response in experiment [17] is -5.33% and -1.27%; in [18], 9.82% (inactive) and 8.91% (inactive). The activation in experiment [20] is -0.334% (inactive) and -0.126% (inactive).
`CC(C)(OO)c1ccccc1`: the Potency in experiment [1] was 39.8 µM (active); in [3] it was 39.8 µM (active); in experiment [6] it was 50.1 µM (active); in [9] it was 31.6 µM (active); in [14], 39.8 µM (active); in experiment [15] it was 31.6 µM (active). In addition, the Potency result in [2], in experiment [8], in [10], in experiment [11], in [13] and in experiment [16] was “inactive” in each case. Moreover, in [19], the Potency entry was “inactive”. For the same compound, the max response in experiment [17] is 16% and -6.37%; in experiment [18], 2.62% (inactive) and 5.92% (inactive). Also, the activation in [20] was 0.536% (inactive) and 0.232% (inactive).
For `ClCBr`, the Potency result in [2], in experiment [3], in experiment [4], in experiment [5], in experiment [6] and in [7] was “inactive” in each case. Further, the Potency entry in experiment [8], in experiment [12], in experiment [14], in experiment [15], in experiment [16] and in experiment [19] was “inactive” throughout. Further, the max response in [17] was -9.96%; in experiment [18], -1.21% (inactive). Besides, the activation in experiment [20] is -0.711% (inactive).
For `BrCCBr`, the Potency result in experiment [1], in experiment [2], in experiment [3], in experiment [4], in [5] and in experiment [6] was “inactive” in each case. Moreover, the Potency result in [7], in experiment [8], in experiment [9], in [10], in [11] and in experiment [12] was “inactive” each time. In addition, the Potency result in experiment [13], in experiment [14], in experiment [15], in [16] and in experiment [19] was “inactive” in each case. The max response is -10.6% and -9.29% in experiment [17]; 9.69% (inactive) and -0.139% (inactive) in experiment [18]. Moreover, in [20], the activation was -1.12% (inactive) and 0.568% (inactive).
As for `CC(Cl)Cl`, the Potency entry in [1], in experiment [2], in experiment [3], in experiment [4], in experiment [5] and in [6] was “inactive” throughout. Further, the Potency result in [7], in experiment [8], in experiment [9], in [10], in experiment [11] and in experiment [12] was “inactive” each time. Further, the Potency result in [13], in experiment [14], in [15], in [16] and in [19] was “inactive” throughout. In addition, the max response in [17] is -2.19%; in experiment [18], 21.2% (inactive). Moreover, the activation in experiment [20] was -0.961% (inactive).
As for `CC(C)(C)OO`, the Potency entry in [1], in experiment [2], in experiment [3], in [4], in experiment [5] and in experiment [6] was “inactive” throughout. Further, the Potency result in experiment [7], in experiment [8], in experiment [9], in experiment [10], in [11] and in [12] was “inactive” throughout. In addition, the Potency result in experiment [13], in experiment [14], in experiment [15], in experiment [16] and in [19] was “inactive” each time. The max response in experiment [17] is -3.93% and -2.51%; in experiment [18], 34% (inactive) and 10.1% (inactive). Also, in experiment [20], the activation was -0.688% (inactive) and -2.1% (inactive).
For `Cc1ccc(O)c(C)c1`, the Potency entry in experiment [1], in experiment [2], in experiment [3], in [4], in [5] and in experiment [6] was “inactive” each time. Also, the Potency result in [7], in experiment [8], in [9], in [10], in [11] and in [12] was “inactive” throughout. Further, the Potency entry in experiment [13], in experiment [14], in [15], in experiment [16] and in experiment [19] was “inactive” throughout. Further, the max response in experiment [17] is -12.5% and -7.89% and -6.08%; in [18], 0.533% (inactive) and 0.504% (inactive) and 10.6% (inactive). Besides, in experiment [20], the activation was -0.285% (inactive) and -2.95% (inactive) and -1.2% (inactive).
